# Screening results as filed in PubChem BioAssay.
# TLR4-MyD88 BLA: inhibitors of TLR4-MyD88 association in cells, primary screen, cell-based, HeLa CL3-4, BLA complementation, FRET ratio; Toll-like receptor 4 (Homo sapiens) + Myeloid differentiation primary response protein …; HeLa CL3-4 TLR4/MyD88 BLA complementation; inhibition, % at 8.4 µM; 200,000 tested, 0.18% active; AID 861, 2007; in the data active = inhibition above about 25%;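 note: 0% = vehicle and 100% = reference inhibitor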
# NPR2 activator: human GC-B receptor activators, primary screen, HEK293 GC-B cells, cGMP TR-FRET, EC30 CNP. Atrial natriuretic peptide receptor 2 (Homo sapiens), P20594. 0% at EC30 CNP, 100% saturating CNP. activation, % at 10 µM. 370,000 tested, 0.11% active. AID 1920062, 2024;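 active = activation at 10 µM reaching about 35% in either raw or pattern-adjusted values, limit read from the data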
# NPR1 activator: GC-A stimulated cGMP production enhancers – HEK293 GC-A cells, cGMP TR-FRET, EC30 ANP, primary screen; Atrial natriuretic peptide receptor 1 (Homo sapiens), P16066; 0% at EC30 ANP, 100% saturating ANP; activation, % at 10 µM; 370,000 tested, 0.14% active; AID 1671463, 2021; in the data active = activation above about 40%
# Neddyl block: inhibitors of cullin neddylation, primary screen, biochemical, TR-FRET, uHTS, NAE and Ubc12. AID 651699, 2012. 360,000 tested, 0.58% active. inhibition, % at 25 µM; in the data active = inhibition above about 36%
# NOD2-RIPK2 inh: NOD2-RIPK2 binding disruptors in cells, primary screen, fluorescence, CHO cells, BLA complementation | AID 624267, 2012 | 360,000 tested, 0.38% active | CCF4 ratio | inhibition, % at 4.98 µM; in the data active = inhibition above about 21%;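 note: 0% = vehicle only and 100% = reference blocker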
# TLR9-MyD88 block: inhibitors of TLR9-MyD88 association in cells, primary screen, cell-based, CHO, BLA complementation, fluorescence; Toll-like receptor 9 (Homo sapiens) + Myeloid differentiation primary response protein …; CCF4 FRET ratio; inhibition, % at 4.98 µM; 340,000 tested, 0.21% active;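 active = inhibition above the mean over all tested compounds plus 3 SD, cut at about 21% in these data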;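 note: 0% = DMSO only wells and 100% = clavulanate BLA inhibitor control wells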
# Neddyl inh conf: blockade of NEDD8 conjugation to cullin – biochemical, TR-FRET, single concentration, confirmation | shares compounds with Neddyl block | TR-FRET cullin neddylation biochemical assay | calls only at 25 µM | 1,800 tested, 13% active; in the data active = inhibition above about 40%;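 note: neddylation substrate is the cullin 1 ring ligase complex with SKP2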
# * = called active by the depositor; i = inactive; / = no result given; + = active, no number. This is a sample that favours compounds with a hit; in the whole collection about 1.2% have one here.
SMILES,TLR4-MyD88 BLA,NPR2 activator,NPR1 activator,Neddyl block,NOD2-RIPK2 inh,TLR9-MyD88 block,Neddyl inh conf
COc1ccc(NC(=O)c2cc(-c3cc(F)ccc3OC(C)C)n[nH]2)c(C)c1,/,61.0*,55.6*,2.7,1.9,/,/
Cc1cccc(N2C(=O)Cc3ccccc3C2=O)c1,/,1.9,3.9,38.1,1.4,3.5,/
COc1cc(-c2nnc(CSc3nnc(Nc4ccc(C(C)C)cc4)s3)o2)cc(OC)c1OC,11.8,-11.6,-10.1,42.8*,-9.6,-4.6,i
O=C(O)c1ccc2c(=O)n3c(nc2c1)/C(=C/c1ccc(Cl)cc1Cl)CC3,/,1.9,1.0,/,-6.3,-11.8,/
Cc1ccc(NC(=O)Cc2ccc(Cl)cc2)cc1S(=O)(=O)N1CCCCCC1,/,5.6,1.5,-26.4,1.2,3.0,/
O=[N+]([O-])c1ccc(Nc2ccccc2)c2nonc12,/,2.2,-0.9,-39.7,-9.8,2.3,/
COc1ccc(-c2ccc(SCC(=O)NCc3ccco3)nn2)cc1,0.5,-2.4,-6.7,13.2,-0.2,3.0,/
NC1=NC(=O)/C(=C\c2ccc(-c3ccc(Cl)cc3)o2)S1,/,38.1*,33.0,-9.3,2.8,13.3,/
COC(=O)c1ccccc1NC(=O)NCC1CCCO1 (configuration not stated),-10.2,-4.1,4.7,44.1*,-1.4,6.1,i
O=C(COc1ccc2c(c1)oc(=O)c1ccccc12)NC(Cc1ccc(Cl)cc1)C(=O)O (configuration not stated),/,2.2,1.8,/,-3.4,-9.4,/
Fc1c(F)c(F)c(/C=N/NC(=S)Nc2cccnc2)c(F)c1F,4.9,0.8,58.1*,-14.3,-1.1,-1.1,/
C[C@H](O)[C@@H]1C(=O)N2CCc3c([nH]c4c(-c5ccc6c(c5)OCO6)cccc34)[C@@H]2C[C@@H]1N(C)C(=O)NC1CCCCC1,/,-5.6,-0.7,/,/,/,/
CCOC(=O)[C@]12CCCC3=C1N(CCC3)C(=O)[C@@H](CC(=O)NCc1ccc(OC)c(OC)c1)C2,/,8.5,5.5,/,/,/,/
CCOC(=O)N1CCN(C(=O)c2ccc3oc(CCc4ccccc4)nc3c2)CC1,/,-2.4,4.5,5.5,-13.4,-5.4,/
CCN(CC(=O)NC(C)(C)C)C(=O)CN1c2cccc3cccc(c23)S1(=O)=O,/,-2.5,1.8,51.0*,10.6,0.4,/
CC(C)NC(=O)/C(=C/c1ccco1)c1ccccc1,9.6,-0.2,0.4,39.0*,9.6,-16.0,i
CCOc1ccc(NC(=S)N2CCN(c3ccc(N4CCOCC4)nn3)CC2)cc1,15.4,6.5,1.1,42.4*,-7.8,1.7,i
COc1ccc(C(=O)Nc2cccc(C(=O)N/N=C/c3ccc(OC)cc3OC)c2)cc1,/,6.2,-2.1,20.6,-0.7,-1.8,/
C=CCn1c(Cc2cccs2)nnc1SCC(=O)Nc1ccc(OCc2ccccc2)cc1,/,-6.9,-1.4,/,/,/,/
COc1ccccc1C1CC(=O)Nc2c1c(=O)n(C)c(=O)n2C (configuration not stated),3.8,3.5,-1.0,0.8,-10.4,-4.8,/
Cn1c(/C=C/c2ccccc2)nc2ccccc21,-3.5,-6.7,-1.2,/,1.3,-6.1,/
CCOc1ccc(Nc2nc3ccccc3n3nnnc23)cc1,11.6,-8.1,-0.6,40.2*,-0.5,-1.7,/
O=c1oc2ccccc2cc1-c1ccc(O)cc1O,-7.0,-4.5,0.4,1.1,-16.7,-6.0,/
C[C@H]1[C@@H](OC(=O)NC2CCC2)CC[C@@]23CCCN2C(=O)CCC[C@@H]13,/,-3.3,-1.1,/,/,/,/
